High-throughput results from PubChem BioAssay.
p53 reactivator: re-activators of mutant p53 | AID 504706 | Potency, µM (top dose mostly 92.2 µM), usual class: activators | actives 0.063% (n = 320,000) | H1299 p53-A138V BP100-luciferase reporter, luminescence, 24 h; further: nearly all actives have a fitted effect of over 45% in size
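p53-null H1299 cells stably carrying temperature-sensitive p53-A138V and a BP100-luciferase reporter were pinned with compounds (4-point, 1:5 series) and held 24 hrs at 37 deg C. Luminescence was read 10 min after detection reagent.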
ClpP mod: qHTS Assay for Activators of ClpP; purified B. subtilis ClpP, FRET peptide cleavage, 20 min; ATP-dependent Clp protease proteolytic subunit (Bacillus subtilis (strain 168)), P80244; Potency, µM (series often up to 57.5 µM); actives 1.9% (n = 340,000); active means well fitted falling curve with a large enough effect; inconclusive means small, poorly fitted or top-dose-only effect; inactive means no such curve, though single readings can be large or run the other way; further: the source files actives as falling curves though it sought activators and does not explain the sign; nearly all actives have a fitted effect of over 65% in size
Target sequence (P80244 whole entry, looked up): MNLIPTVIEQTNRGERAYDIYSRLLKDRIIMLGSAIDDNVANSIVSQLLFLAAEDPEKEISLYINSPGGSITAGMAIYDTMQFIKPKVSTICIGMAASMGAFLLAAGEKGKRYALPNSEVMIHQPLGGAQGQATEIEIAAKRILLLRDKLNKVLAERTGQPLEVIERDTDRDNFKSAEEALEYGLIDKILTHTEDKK
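Purified B. subtilis ClpP, 10 microg/mL final in Tris/HCl pH8 with KCl, BSA, glycerol and Tween-20, cleaved an Abz/nitrotyrosine-quenched decapeptide. Fluorescence (ex 320, em 430) was read at 0 and 20 min at room temperature. Delta was normalized to 5.8 microM ADEP and DMSO/no-enzyme controls.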
LDHA block: inhibitors of human lactate dehydrogenase A; P00338; purified LDHA, NADH/diaphorase-resazurin fluorescence; active compounds read low; activity change, % (values are at about 110 or 230 µM); actives 0.15% (n = 480,000); in the data active means activity change below about -30%; inconclusive means mostly about -25% to -30%
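Remaining NADH was detected by diaphorase (0.133 mg/mL) converting 37 µM resazurin to fluorescent resorufin, read at 0 and 20 minutes. The preceding 5-minute room-temperature reaction used 2 nM LDHA, 0.2 mM sodium pyruvate and 0.06 mM NADH at pH 7.4.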
GLP1R ag: agonists of human GLP-1 receptor | P43220 | HEK293 GLP-1R CRE-luciferase, luminescence, 4-6 h; cells express a hypersensitive GLP-1R form | Potency, µM (highest dose often 45.6 µM), actives largely listed as activators | actives 0.007% (n = 380,000)
HEK293 tox: cytotoxicity in counter-screen for GLP-1R inverse agonists; HEK293 cAMP-luciferase reporter cells, luminescence, 24 h; Potency, µM (doses to about 38.3 µM), hits mostly inhibitors; actives 0.13% (n = 410,000);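 further: loss of luciferase light is scored as toxicity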
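Compound-treated cells are incubated 24 hr at 37 deg C under 5% CO2 after a 12 hour attachment period, then luciferase detection reagent is added and luminescence is measured following 12 min at room temperature; lowered signal indicates toxicity.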
GLP-1R inv ag: GLP-1 receptor (human) inverse agonism. HEK293 GLP-1R CRE-luciferase, luminescence, 24 h; GLP-1R form is constitutively active. Potency, µM (top dose mostly 38.3 µM), usual class: inhibitors. actives 1.6% (n = 410,000); further: nearly all actives have a fitted effect of over 55% in size
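Readout was luciferase luminescence, measured 12 min after detection reagent at room temperature. Beforehand, GLP-1R reporter HEK293 cells had sat 12 h, then received compounds for 24 hr at 37 deg C.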
A number is an active result; – = inactive; ? = inconclusive; · = no result shown; ! = a repeat was not active. A selection: hits, their analogues and other compounds. The true share with any hit is near 2.9%. Unless noted, the call rests on the fitted dose curve; in most records, active means well fitted curve in the direction sought with a large enough effect; inconclusive means small, poorly fitted or top-dose-only effect, or another doubt; inactive means no such curve, though single readings can be large; an effect the other way counts as inactive or inconclusive.

SMILES | p53 reactivator | ClpP mod | LDHA block | GLP1R ag | HEK293 tox | GLP-1R inv ag
CC(C)Cc1nc2ccccc2n1CCc1ccccc1 | – | · | – | – | ? | 12.6µM
COC(=O)c1sccc1-c1ccc(/C=N/OCc2c(Cl)cccc2Cl)o1 | – | 5µM | – | – | – | –
COc1cc(NS(=O)(=O)c2ccc(NS(=O)(=O)c3ccc(C)cc3)cc2)nc(OC)n1 | – | · | – | – | – | –
C=CCOc1ccc(/C=C/C(=O)c2ccc(OCCCCC)cc2)cc1 | · | · | – | · | · | ·
Cc1ccc(S(=O)(=O)NCc2ccccc2)cc1C(=O)N(C)Cc1ccccc1F | – | 15.8µM | – | – | – | ?
COc1ccc(-c2ccc(C(=O)Nc3cccc(N(C)C)c3)c3occc23)c(C)c1 | · | 28µM | – | – | – | ?
O=C1N/C(=N\N=C\c2cccs2)SC1Cc1ccc(Cl)cc1 (configuration not stated) | – | – | – | – | – | –
O=C1CC(C(=O)Nc2ccc(Cl)cc2[N+](=O)[O-])C2(CCCCC2)O1 (configuration not stated) | – | 28µM | – | – | – | –
CN1CCN(C(=O)c2ccc3nc(-c4ccccc4)c(-c4ccccc4)nc3c2)CC1 | – | · | – | – | – | –
O=C(CN(c1ccccc1Cl)S(=O)(=O)c1ccccc1)NCc1ccccc1 | · | – | – | – | – | –
CCCCc1nc(Cl)c(C#N)c2c1CSC(C)(C)C2 | – | – | – | – | – | –
COc1ccccc1NC(=O)C(C)OC(=O)CSCC(=O)Nc1ccc(C)cc1C (configuration not stated) | – | – | – | – | – | –
CC(C)Cc1nc(N2CCCCC2)c(C#N)c2c1CCC2 | ? | 35µM | – | – | – | ?
Cc1cc(CN(C)C)c(O)c(C2(C)CCCCC2)c1 | – | 22µM | – | – | – | –
Cc1nc2sccn2c(=O)c1S(=O)(=O)N1CCN(c2ccccc2)CC1 | · | – | – | – | – | –
COC(=O)c1ccc(Cn2cnc3c(sc4nc(N5CCOCC5)c5c(c43)CCCC5)c2=O)o1 | – | 28µM | – | – | – | –
CN1CCN(c2ccc3sc(-n4ccc5ccccc54)nc3c2)CC1 | · | – | – | – | – | 6.3µM
C/C(=N\NC(=S)NCCc1ccccc1)c1ccc(Cl)cc1 | ? | ? | – | ? | ? | 10µM
CSCCC(NC(=O)[C@@H](NC(=O)c1ccc(Cl)cc1Cl)C(C)C)c1nnc2ccccn12 (some centres not stated) | · | · | – | · | · | ·
O=C1NC(=S)S/C1=C\c1cc(Cl)ccc1Cl | · | – | -31 | – | ? | –
Fc1cccc(F)c1/C=C/c1ccc2ccccc2n1 | 22µM | – | – | – | – | ?
O=C1CC(C(=O)Nc2ccc(O)c(C(=O)O)c2)C(c2ccccc2)O1 (configuration not stated) | – | 25µM | – | – | – | –
Cc1ccc(CCNC(=O)C2COc3ccccc3C2)cc1 (configuration not stated) | · | – | – | · | – | –
Cc1ccc(Nc2c(F)c(F)c(F)c(F)c2C(=O)O)cc1 | – | · | – | – | – | –
CC(C)(C)c1ccc(C(=O)NCC(c2cccs2)S(=O)(=O)c2ccccc2)cc1 (configuration not stated) | · | – | – | · | – | 2.8µM
N#Cc1c(N)n(CCc2ccc(F)cc2)c2nc3ccccc3nc12 | – | 32µM | – | – | – | –
Cc1ccccc1-n1nnnc1SCC(=O)Nc1ccc(N2CCN(C)CC2)cc1 | – | – | – | – | – | 1µM
